PKM2 act = increases activity of human pyruvate kinase M2; P14618; purified PKM2, Kinase-Glo ATP luminescence, activation; response scale: 0% is enzyme alone, no compound; Potency, µM (titrated, usually from 57.5 µM), without a hit: at the highest dose activation, hits mostly activators; hit rate 0.34% among 260,000; also: potency is read from the fitted curve at half-maximal effect; nearly all actives have a fitted effect of over 55% in size
Target sequence (P14618 whole entry, looked up): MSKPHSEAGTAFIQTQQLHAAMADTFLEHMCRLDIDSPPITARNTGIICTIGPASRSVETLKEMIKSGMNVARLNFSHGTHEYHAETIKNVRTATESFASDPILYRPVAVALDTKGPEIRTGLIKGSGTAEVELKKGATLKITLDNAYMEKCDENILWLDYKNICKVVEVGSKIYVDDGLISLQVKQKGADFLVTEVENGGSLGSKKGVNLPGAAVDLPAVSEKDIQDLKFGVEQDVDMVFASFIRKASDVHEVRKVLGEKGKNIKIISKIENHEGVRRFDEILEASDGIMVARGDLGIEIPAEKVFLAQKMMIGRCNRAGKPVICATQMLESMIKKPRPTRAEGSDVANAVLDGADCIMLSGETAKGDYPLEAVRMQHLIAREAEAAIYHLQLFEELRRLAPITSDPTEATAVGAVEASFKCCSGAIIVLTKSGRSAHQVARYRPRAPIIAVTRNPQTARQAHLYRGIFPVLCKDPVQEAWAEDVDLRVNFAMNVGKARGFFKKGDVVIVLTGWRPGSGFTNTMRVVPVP
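hPK-M2, >95% pure; 0.1 mM ADP / 0.5 mM PEP final; imidazole pH7.2 buffer w/ 7 mM MgCl2, 50 mM KCl; 1 h RT; Kinase-Glo lum. Intermediate enzyme activity for dual inhibitor/activator qHTS.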
TrxR1 substrate = is turned over as a substrate by rat TrxR1; purified TrxR1 substrate turnover, NADPH consumption readout; Potency, µM (titrated, usually from 114 µM), for inactives: at the highest dose activity change, negative = substrate turnover; hit rate 0.01% among 390,000; AID 588456; also: potency is read from the fitted curve at half-maximal effect; nearly all actives have a fitted effect of over 50% in size
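Rat TrxR1, dispensed at 90 nM, was prereduced with 400 uM NADPH (final) for 5 min at ~22 deg C, then incubated with compound 15 min before 400 uM selenite. A first-read NADPH fluorescence drop versus no-compound background flagged substrates.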
GALK inhibitor = blocks human galactokinase activity | hit rate 0.007% among 270,000 | AID 1868 | Purified GALK, Kinase-Glo residual ATP luminescence | Potency, µM (series often up to 57.5 µM), without a hit: top-dose activity change, negative = inhibition, hits mostly inhibitors | P51570; also: potency is read from the fitted curve at half-maximal effect
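Luminescence from leftover ATP (Ultra-Glo luciferase/luciferin) served as read-out after a 1 h room-temperature reaction of 5 nM GALK with 35 uM ATP and 100 uM galactose.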
PI4K2A inh = inhibitors of human PI4K2A; Q9BTU6; purified PI4K2A, ADP-Glo luminescence, 1 h; stronger effect = lower value; activity change, negative = inhibition, % at 76.9 µM; hit rate 0.13% among 420,000; in the data active = activity change below about -50%; inconclusive = mostly about -30% to -49%;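 also: -100% = wells without enzyme as full effect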
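PI4K2A activity was measured by ADP-Glo luminescence: enzyme (4 ug/mL stock) and phosphatidylinositol (1.2 mM stock) in Tris pH 7.5/MgCl2/EGTA/Triton X-100 buffer were reacted with ATP (300 microM stock) for one hour at ambient temperature.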
rTrxR1 inhibitor = rat TrxR1 inhibition. hit rate 1% among 390,000. Potency, µM (series often up to 114 µM), for inactives: at the top dose activity change, negative = inhibition, usual class: inhibitors. O89049. recombinant rTrxR1, NADPH fluorescence consumption, selenite substrate; also: potency is read from the fitted curve at half-maximal effect; nearly all actives have a fitted effect of over 65% in size
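Rat TrxR1 (90 nM in the dispensed reagent) was pre-reduced with 400 uM NADPH for 5 min at room temperature, then incubated with compound for 15 min. After 400 uM selenite was added, NADPH fluorescence (Ex 340/Em 450 nm) was followed for 8 min.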
Starred values were filed as active, the others as inactive; i = inactive; ? = inconclusive; · = no result given; ! = repeats disagree; [ ] = another dose, or the depositor's remark. Most compounds without a hit are left out; they make up all but 1.2% or so of the library. Unless noted, calls follow the shape of the dose curve; as a rule, active = well fitted curve in the direction sought with a large enough effect; inconclusive = small, poorly fitted or top-dose-only effect, or another doubt; inactive = no such curve, though single readings can be large; an effect the other way counts as inactive or inconclusive. Unless noted, % is scaled to controls: 0 for no effect and ±100 for the full control effect.

SMILES	PKM2 act	TrxR1 substrate	GALK inhibitor	PI4K2A inh	rTrxR1 inhibitor
CNCCc1c[nH]c2ccccc12	0.4%	4.7%	7.7%	0.4	56.2µM*
COc1cc(/C=C2\C(=O)NC(=O)N(CCc3ccc(F)cc3)C2=O)ccc1O	9.8%	-9.4%	-1.0%	-53.4*	14.1µM*
NC(=O)C1=CN(C2OC(COP(=O)(O)OP(=O)(O)OC[C@H]3O[C@@H](n4cnc5c(N)ncnc54)[C@H](OP(=O)(O)O)[C@H]3O)C(O)C2O)C=CC1 (some centres undefined)	·	·	·	·	3.4%[57.1 µM]
COc1ccc(N2C(=O)/C(=C/c3ccc(C)o3)C(=O)NC2=S)c(OC)c1	23.0%	-2.1%	1.8%	-4.1	14.1µM*
CCN[C@H](C)Cc1cccc(C(F)(F)F)c1	·	·	·	i	·
Cc1cccc(N2C(=O)/C(=C/c3ccc(N4CCN(C)CC4)o3)C(=O)NC2=S)c1C	-11.3%	-14.0%	·	-4.2	?
CCOc1ccc(/C=C2/C(=O)NC(=O)N(CCc3ccc(F)cc3)C2=O)cc1	12.2%	0.9%	-4.3%	-23.0	28.2µM*
N#CC(C#N)=Cc1ccc(O)c(O)c1	·	4.4%[57.1 µM]	·	3.1	16.8µM*
COc1ccc(CCNC2CCCCC2)cc1	-3.7%	6.5%	-0.9%	-2.8	17.3%
C=C1CCN(C(Cc2ccccc2)C(=O)Nc2ccc(OC)cc2)S(=O)(=O)c2ccccc21 (centres undefined)	·	1.0%	·	·	61.2%
CN(C)C1C(=O)C(C(N)=O)=C(O)C2(O)C(=O)C3=C(O)c4c(O)cccc4C(C)(O)C3CC12 (centres undefined)	-11.6%	-2.2%	·	-8.4	-0.1%
COC(=O)[C@@H]1C[C@H]1[C@@H](NP(=O)(c1ccccc1)c1ccccc1)c1ccccc1	3.8%	-0.5%	·	-1.9	15.8µM*
CCOC(=O)COc1ccc(/C=C2\C(=O)NC(=S)N(c3ccc(OC)cc3)C2=O)cc1OC	·	-0.7%	0.5%	-4.9	3.16µM*
Cn1c2c(c3ccccc31)CCNCC2	-5.9%	·	·	·	·
CN1C(=O)NC(c2cccc(O)c2)C(C(=O)c2cccs2)C1(O)C(F)(F)F (centres undefined)	1.9%	-5.4%	-0.7%	-1.0	31.6µM*
O=C(CBr)Nc1ccc(Cl)cc1C(=O)c1ccccc1F	·	·	·	-2.0	·
O=C(O[C@@H]1Cc2c(O)cc(O)cc2O[C@@H]1c1cc(O)c(O)c(O)c1)c1cc(O)c(O)c(O)c1	?	·	10µM*	·	·
COc1ccc(N2C(=O)/C(=C/c3ccc(OC)c(OC)c3)C(=O)NC2=S)cc1	1.8%	-0.5%	0.9%	0.5	12.6µM*
Cn1c(=O)oc(=O)c2ccccc21	·	150.0%	·	1.7	56.2µM*
O=c1[nH]c(=S)n(-c2ccccc2F)c(O)c1C=NCc1ccco1	-3.2%	-6.9%	1.5%	-5.3	-10.6%
CCOC(=O)C1=CC(=C2C(=O)N(CC)C(=S)N(CC)C2=O)c2ccccc2O1	1.7%	-10.1%	-3.6%	-1.1	39.8µM*
C[C@H]1[C@@H]2Cc3ccc(O)cc3[C@@]1(C)CCN2C	·	·	·	-1.4	·
Cc1cc(C=C2C(=O)N(C)C(=S)N(C)C2=O)c(C)n1-c1cccnc1	1.1%	-4.9%	0.0%	-6.9	20µM*
CCCCCCCCCC(CC)c1ccc(S(=O)(=O)O)cc1 (centres undefined)	·	·	·	i	·
Cc1ccc(-n2c(O)c(C=NCc3ccco3)c(=O)[nH]c2=S)cc1C	25.3%	-2.2%[57.1 µM]	4.3%	-9.8	12.6µM*
SMILES	PKM2 act	TrxR1 substrate	GALK inhibitor	PI4K2A inh	rTrxR1 inhibitor
CCCn1c(=O)n(C)c(=O)c2c(SCC(=O)NC34CC5CC(CC(C5)C3)C4)nc(CC(C)C)nc21	-0.2%	1.1%	1.8%	-0.1	28.7%
Cc1cc(SCc2sc(-c3ccc(C(F)(F)F)c(F)c3)nc2C)ccc1OCC(=O)O	-0.2%	·	·	·	·
CN(C)c1ccc(N=O)cc1	·	?	·	·	5.01µM*
CC(C)(C)c1cc(C=C(C#N)C#N)cc(C(C)(C)C)c1O	·	?	·	10.8	?
CN1C(=O)NC(=O)/C(=C\c2ccc([N+](=O)[O-])o2)C1=O	-14.5%	-6.0%	0.7%	-21.2	15.8µM*
COP(=S)(OC)Oc1cc(Cl)c(Cl)cc1Cl	·	·	·	-3.9	·
COc1ccc(-c2cc(=NCCCCCC(=O)O)c3cc(C)ccc3o2)cc1	2.9%	i	-1.2%	-8.6	15.8µM*!

Assay outcomes: PubChem BioAssay, National Center for Advancing Translational Sciences (NCATS)
